# Rows were chosen to be rich in hits. Some 21% of all compounds tested hit in one or more screens of this group.
# CHX counter – Cycloheximide Counterscreen for Small Molecule Inhibitors of Shiga Toxin; cell reporter, cycloheximide protein synthesis inhibition counterscreen; max response, %; 12% of 300,000 active; AID 2314, 2010; in the data active means max response mostly above about 13%, no sharp cut-off; inactive means mostly below about 14%; further: read at 38.3 µM for the half of the compounds with a filed dose; 0% is about no effect
# Pf growth 48h – Primary qHTS for delayed death inhibitors of the malarial parasite plastid, 48 hour incubation; P. falciparum luciferase growth in erythrocytes, 48 h; Potency, µM (series often up to 28.7 µM), for inactives: at the top dose activity change, negative = inhibition, usual class: inhibitors; 5.9% of 310,000 active; further: potency means the concentration at half of the fitted maximal effect; on the % scale 0 is the no-effect control and ±100 the full control effect
#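 Firefly luciferase activity from engineered P. falciparum reports growth; inhibitors lower the luminescent signal. Cultures contained 2% hematocrit erythrocytes at 0.1% final parasitemia.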
# Shiga inhibitor – A qHTS for Small Molecule Inhibitors of Shiga Toxin. Vero cells, Shiga toxin protein synthesis inhibition reporter. inhibition, % at 38.7 µM. 9.2% of 290,000 active. AID 2315, 2010; in the data active means inhibition mostly above about 28%, no sharp cut-off; inactive means mostly below about 43%; further: 0% is about no effect
# Pf growth 96h – Primary qHTS for delayed death inhibitors of the malarial parasite plastid, 96 hour incubation | P. falciparum luciferase reporter growth, 96 h | Potency, µM (series often up to 28.7 µM), inactives show at the top dose activity change, negative = inhibition, actives largely listed as inhibitors | 6.9% of 320,000 active | AID 504834, 2011; further: potency means the concentration at half of the fitted maximal effect; on the % scale 0 is the no-effect control and ±100 the full control effect
#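 P. falciparum expressing integrated firefly luciferase, in erythrocytes at 2% hematocrit, 0.05% parasitemia, incubated with compounds 96 h at 37 C, 5% CO2. Growth inhibition read as loss of luminescence; two-generation exposure targets delayed-death apicoplast inhibitors.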
# HCV inhibitor – qHTS Assay for Inhibitors of Hepatitis C Virus (HCV). Huh7.5.1 HCVcc-Cre infection, luciferase reporter, 44 h. Potency, µM (top dose mostly 41.8 µM), for the others: at the highest dose activity change, negative = inhibition, actives largely listed as inhibitors. 3.4% of 340,000 active. AID 651820, 2012; further: potency means the concentration at half of the fitted maximal effect; on the % scale 0 is the no-effect control and ±100 the full control effect
#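 Reporter virus HCVcc-Cre (~0.5 moi) infects cells exposed to compound; seeding density 1,000 cells/well with 4 h settling beforehand. Luminescence, 15 sec read, taken 44 h post-infection following a 15 min RT substrate incubation.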
# AMA1-RON2 inh – qHTS for Inhibitors of AMA1-RON; Towards Development of Antimalarial Drug Lead: Primary Screen; Potency, µM (top dose mostly 58.2 µM), without a hit: top-dose activity change, negative = inhibition, usual class: inhibitors; AlphaScreen AMA1-biotinylated RON2 peptide binding; 0.2% of 360,000 active; Plasmodium falciparum AMA1 (3D7) - RON2 peptide interaction;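 further: potency means the concentration at half of the fitted maximal effect; 0% = vehicle wells and -100% = peptide control; nearly all actives have a fitted effect of over 45% in size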
#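 AMA1 (3D7) with his tag at 25 nM final met compounds first, then biotinylated RON2 peptide at 25 nM; detection used donor plus acceptor beads, 10 µg/mL apiece, read by AlphaScreen after 30 min at room temperature.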
# Active calls of the source: *; ? = inconclusive; . = not tested or not shown; + = active, no number; [ ] = dose if it differs, or a comment. Unless noted, the call rests on the fitted dose curve; in most records, active means well fitted curve in the direction sought with a large enough effect; inconclusive means small, poorly fitted or top-dose-only effect, or another doubt; inactive means no such curve, though single readings can be large; an effect the other way counts as inactive or inconclusive.
SMILES,CHX counter,Pf growth 48h,Shiga inhibitor,Pf growth 96h,HCV inhibitor,AMA1-RON2 inh
CCOc1ncccc1C(=O)N(CC)CC(=O)NCc1ccc(Cl)cc1,-3,18%,-7,-7%,-30%,11%
C(=N\Nc1ccccn1)/c1c[nH]c2ccccc12,30*,95%,89*,1%,-24%,40%
Clc1ccc(CN2CCN(c3ncccn3)CC2)c(Cl)c1,7,-3%,14,7%,-8%,16µM*
Cn1c(-c2nonc2N)nc2ccccc21,0,25%,-4,10µM*,-1%,3%
O=C(N/N=C/c1cccc([N+](=O)[O-])c1)c1cnccn1,16,17%,+,-13%,4%,85%
O=C(N/N=C/c1ccc(O)cc1)c1cccc(N/N=C/c2ccc(O)cc2)c1,37*,262%,60*,50%,?,107%
O=C1NC(=O)N(c2ccc3c(c2)OCO3)C(=O)/C1=C/c1ccc(N2CCCC2)o1,1,?,-11,1%,-23%,-6%
Cc1ccc(NC(=O)NNC(=O)c2ccccc2)cc1,22*,71%,44*,2%,11%,51%
CCOC(=O)c1c(C)c(C(=O)Nc2ccc(N(C)C)cc2)c(C)n1CC,22*,60%,51,.,?,-18%
CCOC(=O)c1ccc(NC(=S)Nc2ccccc2)cc1,9,44%,18,34%,?,0%
CC(C)CCNC(=O)c1ccc(-n2cnc3cccnc32)cc1,5,-17%,5,29%,-15%,9%
CCOc1ccc(S(=O)(=O)NCc2ccc3c(c2)OCO3)cc1C(=O)O,-4,.,2,3%,16%,3%
CCOC(=O)CC1c2nc3ccccc3cc2CN1C(=O)OCC (configuration not stated),.,.,.,.,.,14%
Cc1ccc(OCC(=O)c2ccc(Cl)s2)c([N+](=O)[O-])n1,27,257%,43,11%,-8%,-8%
COc1cc(OC)cc(C2=Cc3ccc(OC)cc3C(CC(C)=O)N2c2ccc(C#CCCO)cc2)c1 (configuration not stated),.,.,.,.,.,-3%
CCOC(=O)C1(C)CCCN1C(=O)c1ccc(F)c(Cl)c1 (configuration not stated),.,.,.,.,.,9%
COc1ccc(Cl)cc1NC(=O)C/C(C)=N/NC(=O)CCc1ccccc1,-2,1%,-3,14%,?,59%
CC1CC(C)CN(CCCNC(=O)CN2C(=O)COc3ccc(S(=O)(=O)N4CCOCC4)cc32)C1 (configuration not stated),-5,27%,-5,58%,5%,-5%
CCOc1ccccc1NC(=O)c1cc(-c2ccccn2)nc2ccccc12,.,15µM*,.,?,-1%,8%
O=[N+]([O-])c1ccc(O)c(/C=N/Nc2ccccn2)c1,22*,2.9µM*,29,?,2.5µM*,44%[11.6 µM]
CCc1c(C)c(C#N)c2nc3ccccc3n2c1NCCOC,3,1.7µM*,15,?,-4%,-9%
O=C(N/N=C/c1sc(N2CCOCC2)nc1-c1ccccc1)c1ccccc1O,6,5.2µM*,10,1.9µM*,?,70%
Cc1ccccc1NC(=O)/C=C/c1cccc(C(F)(F)F)c1,4,41%,63,?,-9%,-1%
O=C(COc1ccccc1F)Nc1ccc2c(c1)CCC2,.,.,.,.,0%,29%
Cc1ccc(OCCSCc2nnc(NC(=O)Nc3cccc(Cl)c3)s2)cc1,-5,12µM*,-12,?,?,-1%[2.32 µM]
SMILES,CHX counter,Pf growth 48h,Shiga inhibitor,Pf growth 96h,HCV inhibitor,AMA1-RON2 inh
O=C(CCSc1ccccc1)N1CCN(C(=O)c2ccco2)CC1,35*,27%,99*,.,11%,-4%
O=C(NCc1cccnc1)Nc1ccc2c(c1)OCO2,27*,62%,128*,?,11%,-2%
O=C(NNc1nc(-c2ccccc2)cs1)c1ccco1,12*,12µM*,23,1.5µM*,?,0%
O=C(CN1CCOCC1)Nc1ccc(Br)cn1,3,4%,-16,.,7%,-11%
COc1cccc(CNc2nc3nc(C)c(Cl)c(C)n3n2)c1,35*,76%,48*,23%,-28%,-5%
O=C(CSc1nc2ccccc2[nH]1)NCc1ccc2c(c1)OCO2,-5,16%,-1,4.1µM*,-2%,-15%
CCCOc1ccc(NC(=O)C2CC(=O)N(C)C(=Nc3cccc(OC)c3)S2)cc1 (configuration not stated),0,?,-12,?,-4%,-5%
O=C(Nc1cccc2ncccc12)c1cc([N+](=O)[O-])ccc1Cl,-5,5%[0.00184 µM],11,12µM*,8.9µM*,3%
CCC1(c2ccccc2)NC(=O)N(CC(=O)NCc2ccc(C)cc2)C1=O (configuration not stated),-3,-15%,2,6%,12%,-4%
Clc1ccc(-c2nc3c4ccccc4ccn3c2Cc2ccccc2)cc1,.,.,.,.,.,14%
Cc1ccc(S(=O)(=O)N2CCC(=O)N(C(COCc3cccc(C(F)(F)F)c3)Cc3ccccc3)CC2)cc1 (configuration not stated),-2,?,-13,6.6µM*,10µM*,-7%
CC(C)(O)C(=O)N/N=C\c1ccc(OC/C=C/c2ccccc2)cc1,32*,-8%,45,?,0%,0%
NC(=O)c1ccc(-n2nnnc2SCC(=O)Nc2ccccc2F)cc1,-9,24%,-2,13%,-23%,-9%
COc1ccc(OC)c(S(=O)(=O)NCc2nc3nc(C)cc(C)n3n2)c1,-2,-7%,21,13µM*,11%,-6%
N#CC1(NC(=O)CSc2nnc(C3CC3)n2C2CC2)CCCCC1,.,-20%,.,-18%,7%,-6%
CN1CCN(c2ccc(-c3cccc(NC(=O)COc4ccc(Cl)cc4)c3)nn2)CC1,.,?,.,?,?,-2%
O=C(/C=C/c1cccs1)NC1CC1,19*,25%,19,45%,9%,-1%
CC(OC(=O)/C=C/c1ccccc1)C(=O)N1CCc2ccccc21 (configuration not stated),.,-23%,.,39%,22%,-11%
CC(C)CCNc1nc(N)c([N+](=O)[O-])c(N2CCCCCC2)n1,11,3.7µM*,-8,2.1µM*,?,-17%

# Assay outcomes from PubChem BioAssay.
